TLR9-MyD88 block – inhibitors of TLR9-MyD88 association in cells, primary screen, cell-based, CHO, BLA complementation, fluorescence; hit rate 0.21% among 340,000; inhibition, % at 4.98 µM; CCF4 FRET ratio; AID 504734, 2011;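 active = inhibition above the mean over all tested compounds plus 3 SD, cut at about 21% in these data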;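 note: 0% = DMSO only wells and 100% = clavulanate BLA inhibitor control wells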
Neddyl block – inhibitors of cullin neddylation, primary screen, biochemical, TR-FRET, uHTS, NAE and Ubc12. NEDD8-conjugating enzyme Ubc12 (Homo sapiens) + NEDD8-activating enzyme E1 regulatory …. inhibition, % at 25 µM. hit rate 0.58% among 360,000. AID 651699, 2012; in the data active = inhibition above about 36%
NOD2-RIPK2 inh – NOD2-RIPK2 binding disruptors in cells, primary screen, fluorescence, CHO cells, BLA complementation. hit rate 0.38% among 360,000. Receptor-interacting serine/threonine-protein kinase 2 (Homo sapiens), O43353. CCF4 ratio. inhibition, % at 4.98 µM; in the data active = inhibition above about 21%;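 note: 0% = vehicle only and 100% = reference blocker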
Target sequence (O43353 whole entry, looked up): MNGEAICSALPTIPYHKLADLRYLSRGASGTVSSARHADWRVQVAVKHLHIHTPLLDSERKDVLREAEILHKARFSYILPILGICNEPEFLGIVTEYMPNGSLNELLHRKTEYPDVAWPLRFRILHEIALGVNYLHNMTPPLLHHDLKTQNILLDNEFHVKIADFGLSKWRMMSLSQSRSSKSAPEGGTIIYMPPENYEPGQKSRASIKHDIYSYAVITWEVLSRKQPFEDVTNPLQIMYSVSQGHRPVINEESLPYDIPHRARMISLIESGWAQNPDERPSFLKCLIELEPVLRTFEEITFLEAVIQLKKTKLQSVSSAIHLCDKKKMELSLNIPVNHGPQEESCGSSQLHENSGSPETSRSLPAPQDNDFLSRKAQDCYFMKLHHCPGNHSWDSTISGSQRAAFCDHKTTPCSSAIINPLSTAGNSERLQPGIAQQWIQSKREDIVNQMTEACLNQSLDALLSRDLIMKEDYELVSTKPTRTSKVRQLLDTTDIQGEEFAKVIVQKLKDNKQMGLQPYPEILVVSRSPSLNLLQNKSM
TLR4 MyD88 comp – inhibitors of TLR4-MyD88 association in cells, primary screen, cell-based, HeLa CL3-4, BLA complementation, FRET ratio. Toll-like receptor 4 (Homo sapiens) + Myeloid differentiation primary response protein …. HeLa CL3-4 TLR4/MyD88 BLA complementation. inhibition, % at 8.4 µM. hit rate 0.18% among 200,000. AID 861, 2007; in the data active = inhibition above about 25%;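 note: 0% = vehicle and 100% = reference inhibitor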
NPR1 activator – GC-A stimulated cGMP production enhancers – HEK293 GC-A cells, cGMP TR-FRET, EC30 ANP, primary screen; hit rate 0.14% among 370,000; 0% at EC30 ANP, 100% saturating ANP; activation, % at 10 µM; Atrial natriuretic peptide receptor 1 (Homo sapiens), P16066; in the data active = activation above about 40%
NPR2 activator – human GC-B receptor activators, primary screen, HEK293 GC-B cells, cGMP TR-FRET, EC30 CNP. 0% at EC30 CNP, 100% saturating CNP. activation, % at 10 µM. Atrial natriuretic peptide receptor 2 (Homo sapiens), P20594. hit rate 0.11% among 370,000;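 active = activation at 10 µM reaching about 35% in either raw or pattern-adjusted values, limit read from the data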
TLR9-MyD88 conf – TLR9-MyD88 association inhibitors, retest, confirmation, cell-based, CHO, BLA complementation, fluorescence, triplicate; shares compounds with TLR9-MyD88 block; CCF4 FRET ratio; inhibition, % at 4.98 µM; hit rate 51% among 680;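 active = mean inhibition across three repeats above about 21% taken from the earlier screen, limit read from the data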;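 note: blue over green emission ratio reports constitutive TLR9 MyD88 association via BLA complementation; 0% = DMSO vehicle wells and 100% = clavulanate BLA inhibitor wells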
BLA nonselective – beta-lactamase reporter inhibitors in CHO cells, artefact control for TLR9-MyD88 binding inhibitor project, cell-based, fluorescence; hit rate 7% among 680; shares compounds with TLR9-MyD88 block; inhibition, % at 4.98 µM; CHO-BLA cells, CCF4 FRET ratio, BLA reporter;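 active = mean inhibition above a 50% cutoff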;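 note: counterscreen of TLR9-MyD88 hits on CMV-driven BLA in CHO-K1 cells; 0% = DMSO alone and 100% = clavulanate blocking BLA; higher means less blue over green ratio so more BLA blockade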
TLR9 CHO cytotox – CHO cell viability loss – luminescence, single concentration, cytotoxicity control for TLR9-MyD88 binding inhibitor project; inhibition, % at 4.98 µM; AID 588336, 2011; hit rate 39% among 680; shares compounds with TLR9-MyD88 block; TLR9-MyD88 CHO cells cytotoxicity; in the data active = inhibition above about 11%
* marks the source's active call; other numbers are inactive results; / = not tested or not shown. Compounds with a hit are over-represented: about 1.2% of the library has one in this group of screens.

SMILES | TLR9-MyD88 block | Neddyl block | NOD2-RIPK2 inh | TLR4 MyD88 comp | NPR1 activator | NPR2 activator | TLR9-MyD88 conf | BLA nonselective | TLR9 CHO cytotox
O=S1(=O)CCOCC(CO)N1Cc1cccc(Br)c1 (configuration not stated) | / | / | / | / | -5 | 7 | / | / | /
CCCC(=O)N1CCC[C@]2(CC[C@H](CCC(=O)OCC)O2)C1 | / | / | / | / | 2 | 5 | / | / | /
COc1ccc(C2C=C(c3ccccc3)Nc3nnnn32)cc1 (configuration not stated) | 24* | / | -2 | 1 | 21 | 6 | 4 | 1 | -1
CCCCNc1c(-c2ccc(SC(C)CC)c(OC)c2)nc2ccc(C)cn12 (configuration not stated) | -10 | 34 | -4 | / | 23 | -4 | / | / | /
Cc1ccc(S(=O)(=O)Nc2cccc3ncccc23)s1 | 44* | / | 55* | 19 | / | / | 20 | 8 | 101*
O=C(Nc1nc2c(s1)CN(Cc1ccccc1)CC2)c1cccc(S(=O)(=O)N2CCc3ccccc32)c1 | 28* | 17 | 8 | 19 | 3 | 0 | 5 | 6 | -2
Clc1ccc2nc(CNc3nc(N4CCOCC4)nc4c3ncn4-c3ccsc3)[nH]c2c1 | / | / | / | / | -4 | 0 | / | / | /
CCOC(=O)/C=C/C(=O)Nc1ccc(S(=O)(=O)Nc2c(C)cc(C)cc2C)cc1 | -6 | 1 | -12 | -7 | 6 | 0 | / | / | /
COc1ccc(C2CC(c3ccncc3)=NN2c2ccc(S(N)(=O)=O)cc2)cc1 (configuration not stated) | 19 | / | 37* | / | 24 | 5 | 12 | 19 | 16*
O=C(NC1CCCCC1)c1cccc2c1C(=O)c1ccc(N3CCC(Cc4ccccc4)CC3)cc1S2(=O)=O | 80* | -77 | 21 | / | 2 | 4 | 37* | 41 | 1
CCOC(=O)CS(=O)(=O)c1ccccc1 | -6 | -7 | -11 | 10 | 6 | 1 | / | / | /
CCCC1(C(=O)OC)NC(c2ccc(OC)cc2OC)C2C(=O)N(c3cccc(C(C)=O)c3)C(=O)C21 (configuration not stated) | 3 | -3 | -3 | / | -3 | 3 | / | / | /
Cc1ccc(-n2nc3c(c2NC(=O)c2c(F)cccc2Cl)CS(=O)(=O)C3)cc1C | 22* | 5 | 21 | / | -4 | -2 | 11 | 16 | 4
Fc1ccccc1N1CCN(Cc2cc(-c3ccccc3)on2)CC1 | 21* | 3 | 8 | / | -2 | 6 | 1 | 3 | 4
O=C1c2ccccc2C(=O)N1CC1CCCO1 (configuration not stated) | -4 | -9 | -4 | -6 | / | / | / | / | /
Cc1cc(C)c2nc(NNC(=O)c3cc(-c4cccs4)nc4ccccc34)sc2c1 | 25* | 23 | 15 | 7 | 1 | 2 | 1 | 4 | -2
Cc1ccc(/C=C2/NC(=O)N(Cc3ccc(Br)cc3)C2=O)o1 | 22* | -6 | 12 | -4 | 3 | 49* | 2 | 2 | 13*
Cc1cccc(NC(=O)c2cc(-c3cc(Cl)ccc3O)n[nH]2)c1 | 23* | 9 | -40 | / | / | / | -6 | -2 | -10
Cn1c(Cc2cccs2)nnc1SCC(=O)Nc1ccc2c(c1)OCCO2 | / | / | / | / | 0 | 5 | / | / | /
O=C(CN(c1cccc(C(F)(F)F)c1)S(=O)(=O)c1ccc(Cl)c([N+](=O)[O-])c1)NCc1ccccc1 | -3 | -2 | -12 | 14 | -22 | 4 | / | / | /
N#Cc1cccc(NC(=O)COC(=O)CCc2nc3ccccc3c(=O)[nH]2)c1 | 21* | 5 | -6 | -12 | 2 | -2 | -1 | 0 | -2
Nc1c(C(=O)Nc2nccs2)sc2nc(-c3cccs3)cc(C(F)(F)F)c12 | 22* | 30 | 19 | 24 | 1 | -9 | 7 | 12 | -4
CCc1ccc(OCC(=O)N/N=C(\C)c2ccc(OC(F)F)cc2)cc1 | 21* | 2 | -8 | 7 | -1 | -2 | 1 | 4 | 4
CCCCCCCCNS(=O)(=O)CC1NCc2cc(OC)ccc21 (configuration not stated) | / | / | / | / | 1 | 3 | / | / | /
CC(=O)N1CCc2cc(Br)c(S(=O)(=O)CCC(=O)N3CCN(c4ccccn4)CC3)cc21 | / | / | / | / | 3 | -2 | / | / | /
SMILES | TLR9-MyD88 block | Neddyl block | NOD2-RIPK2 inh | TLR4 MyD88 comp | NPR1 activator | NPR2 activator | TLR9-MyD88 conf | BLA nonselective | TLR9 CHO cytotox
Cc1ccc(-c2nnc(Nc3ccc(CC(N)=O)cc3)c3ccccc23)cc1S(N)(=O)=O | -2 | 19 | 8 | / | 10 | 1 | / | / | /
O=C(OCn1ncc(Cl)c(Cl)c1=O)c1ccccc1Cl | 31* | -233 | 54* | 16 | 43* | 33 | 28* | 23 | 99*
Cc1ccc(N=N/C(=C\O)C(=O)c2ccc(Cl)cc2)cc1 | 21* | -11 | -10 | -12 | 1 | -4 | 6 | 4 | 11*
N#CC1=C(N)OC2=C(CC/C2=C\c2ccccc2Cl)C1c1ccccc1Cl (configuration not stated) | 32* | 34 | 11 | 2 | 0 | -8 | 7 | 7 | 2
CCCCCCC(=O)Nc1c2c(nc3ccccc13)N(C)CC2 | -11 | / | 3 | -4 | 2 | 4 | / | / | /
CC(=O)C1=C(C)NC(SCC(=O)c2ccc(Cl)c(Cl)c2)=C(C#N)C1c1ccco1 (configuration not stated) | 21* | 3 | 4 | 18 | 1 | -1 | 7 | 8 | 9
COc1cc(C(=O)Nc2ccc(C(C)=O)cc2)c(Br)c(OC)c1OC | 21* | 0 | 11 | 0 | 1 | 0 | 1 | -2 | 5
O=C1N/C(=N\S(=O)(=O)c2ccccc2)S/C1=C\c1cc([N+](=O)[O-])ccc1O | 25* | -18 | 11 | / | 10 | 3 | 9 | 13 | 0
